Measured values taken from PubChem BioAssay AID1159580 (chemical genetic matrix, 2015).
In all, about 5,500 compounds went through this assay and about 2,000 (36%) were called active. Not shown: some 18% with an inconclusive outcome. No stated cut-off is given here; in the data, active means normalized growth mostly below about 0.91 (no sharp cut-off); inconclusive means no clear call, values can overlap the other calls; inactive means mostly above about 0.92. Some of the results follow.

Assay: chemical genetic growth profiling, strain panel (AID 1159580);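 further: tested at 20 µM; growth read once vehicle control cultures reached saturation at 30 °C; 1 = growth at the plate median or of vehicle wells; lower values mean less growth of the strain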
Settings: growth OD

Measured: normalized growth

CC1=CC(=O)C2=C(C)CC(O)C3C(C)C(=O)OC3C12 (stereo not drawn)
inactive: S. cerevisiae deletion strains, locus YBR021W, strain FUR4, active compounds read low 1.01 | S. cerevisiae deletion strains, locus YBR229C, strain ROT2, active compounds read low 1 | S. cerevisiae deletion strains, locus YCL029C, strain bik1, active compounds read low 1.02 | S. cerevisiae deletion strains, locus YDL035C, strain GPR1, active compounds read low 1.03 | S. cerevisiae deletion strains, locus YDL074C, strain BRE1, active compounds read low 1.06 | S. cerevisiae deletion strains, locus YDL101C, strain DUN1, active compounds read low 1.01 | S. cerevisiae deletion strains, locus YDL185W, strain tfp1, active compounds read low 1.02 | S. cerevisiae deletion strains, locus YDL192W, strain arf1, active compounds read low 1.01 | S. cerevisiae deletion strains, locus YDR101C, strain arx1, active compounds read low 1.06 | S. cerevisiae deletion strains, locus YDR162C, strain NBP2, active compounds read low 0.989 | S. cerevisiae deletion strains, locus YDR318W, strain mcm21, active compounds read low 0.994 | S. cerevisiae deletion strains, locus YDR388W, active compounds read low 1.02 | S. cerevisiae deletion strains, locus YDR502C, strain sam2, active compounds read low 1.04 | S. cerevisiae deletion strains, locus YEL061C, strain CIN8, active compounds read low 1 | S. cerevisiae deletion strains, locus YER110C, active compounds read low 1.02 | S. cerevisiae deletion strains, locus YER155C, strain BEM2, active compounds read low 1 | S. cerevisiae deletion strains, locus YER167W, strain BCK2, active compounds read low 1 | S. cerevisiae deletion strains, locus YGL078C, strain dbp3, active compounds read low 1.03 | S. cerevisiae deletion strains, locus YGL086W, strain mad1, active compounds read low 1.04 | S. cerevisiae deletion strains, locus YGL248W, strain PDE1, active compounds read low 0.997 | S. cerevisiae deletion strains, locus YGR135W, strain pre9, active compounds read low 1.02 | S. cerevisiae deletion strains, locus YGR229C, strain SMI1, active compounds read low 1.01 | S. cerevisiae deletion strains, locus YGR252W, strain gcn5, active compounds read low 0.969 | S. cerevisiae deletion strains, locus YHR030C, strain SLT2, active compounds read low 0.999 | S. cerevisiae deletion strains, locus YHR079C, strain IRE1 (second series), active compounds read low 1.02 | S. cerevisiae deletion strains, locus YHR094C, strain hxt1, active compounds read low 1.01 | S. cerevisiae deletion strains, locus YHR129C, strain ARP1, active compounds read low 1.01 | S. cerevisiae deletion strains, locus YHR200W, strain rpn10, active compounds read low 1.02 | S. cerevisiae deletion strains, locus YIL066C, strain RNR3, active compounds read low 0.993 | S. cerevisiae deletion strains, locus YIL073C, strain SPO22, active compounds read low 1.08 | S. cerevisiae deletion strains, locus YIL125W, strain kgd1, active compounds read low 1.03 | S. cerevisiae deletion strains, locus YIR030C, strain dcg1, active compounds read low 1.01 | S. cerevisiae deletion strains, locus YJL095W, strain BCK1, active compounds read low 0.985 | S. cerevisiae deletion strains, locus YJL134W, strain LCB3, active compounds read low 0.996 | S. cerevisiae deletion strains, locus YJL168C, strain set2, active compounds read low 1.01 | S. cerevisiae deletion strains, locus YJL187C, strain SWE1 (second series), active compounds read low 0.997 | S. cerevisiae deletion strains, locus YJR043C, strain POL32, active compounds read low 1.01 | S. cerevisiae deletion strains, locus YJR075W, strain HOC1, active compounds read low 0.992 | S. cerevisiae deletion strains, locus YKL009W, strain mrt4, active compounds read low 1.01 | S. cerevisiae deletion strains, locus YKL068W, active compounds read low 0.999 | S. cerevisiae deletion strains, locus YKL085W, strain MDH1 (second series), active compounds read low 0.992 | S. cerevisiae deletion strains, locus YKL085W, strain MDH1, active compounds read low 0.992 | S. cerevisiae deletion strains, locus YKL190W, strain CNB1, active compounds read low 1.01 | S. cerevisiae deletion strains, locus YKR001C, strain vps1, active compounds read low 1.05 | S. cerevisiae deletion strains, locus YLR039C, strain RIC1, active compounds read low 1.07 | S. cerevisiae deletion strains, locus YLR058C, strain SHM2, active compounds read low 0.99 | S. cerevisiae deletion strains, locus YLR102C, strain apc9, active compounds read low 1.02 | S. cerevisiae deletion strains, locus YLR262C, strain YPT6, active compounds read low 1.04 | S. cerevisiae deletion strains, locus YLR268W, strain sec22, active compounds read low 1.07 | S. cerevisiae deletion strains, locus YLR330W, strain CHS5, active compounds read low 1.01 | S. cerevisiae deletion strains, locus YLR342W, strain FKS1 (second series), active compounds read low 1.06 | S. cerevisiae deletion strains, locus YLR371W, strain rom2, active compounds read low 1.05 | S. cerevisiae deletion strains, locus YLR418C, strain cdc73, active compounds read low 1.01 | S. cerevisiae deletion strains, locus YML016C, strain PPZ1, active compounds read low 1 | S. cerevisiae deletion strains, locus YML032C, strain rad52, active compounds read low 0.988 | S. cerevisiae deletion strains, locus YML124C, strain tub3, active compounds read low 1.01 | S. cerevisiae deletion strains, locus YMR078C, strain ctf18, active compounds read low 1.03 | S. cerevisiae deletion strains, locus YMR223W, strain ubp8, active compounds read low 0.99 | S. cerevisiae deletion strains, locus YMR307W, strain GAS1, active compounds read low 1.02 | S. cerevisiae deletion strains, locus YNL067W, strain RPL9B, active compounds read low 1 | S. cerevisiae deletion strains, locus YNL153C, strain GIM3, active compounds read low 0.999 | S. cerevisiae deletion strains, locus YNL233W, strain BNI4, active compounds read low 1 | S. cerevisiae deletion strains, locus YNL250W, strain rad50, active compounds read low 1.03 | S. cerevisiae deletion strains, locus YNL271C, strain bni1, active compounds read low 1.02 | S. cerevisiae deletion strains, locus YNL298W, strain CLA4, active compounds read low 1.01 | S. cerevisiae deletion strains, locus YNL307C, strain MCK1, active compounds read low 1.03 | S. cerevisiae deletion strains, locus YNL322C, strain KRE1, active compounds read low 1 | S. cerevisiae deletion strains, locus YNR052C, strain pop2, active compounds read low 1.01 | S. cerevisiae deletion strains, locus YOL006C, strain TOP1, active compounds read low 1.13 | S. cerevisiae deletion strains, locus YOL012C, strain htz1 0.87 | S. cerevisiae deletion strains, locus YOL147C, strain pex11, active compounds read low 1.03 | S. cerevisiae deletion strains, locus YOR061W, strain CKA2, active compounds read low 1.01 | S. cerevisiae deletion strains, locus YOR069W, strain VPS5, active compounds read low 1 | S. cerevisiae deletion strains, locus YOR136W, strain idh2, active compounds read low 1.03 | S. cerevisiae deletion strains, locus YOR144C, strain elg1, active compounds read low 1.01 | S. cerevisiae deletion strains, locus YOR184W, strain ser1, active compounds read low 1.06 | S. cerevisiae deletion strains, locus YOR316C, strain cot1, active compounds read low 1.01 | S. cerevisiae deletion strains, locus YPR119W, strain clb2, active compounds read low 1.02 | S. cerevisiae deletion strains, locus YPR141C, strain kar3, active compounds read low 1 | S. cerevisiae deletion strains, locus YPR163C, strain tif3, active compounds read low 1.01 | S. cerevisiae deletion strains, locus YPR167C, strain met16, active compounds read low 1.03 | S. cerevisiae deletion strains, strain wtn01, active compounds read low 1.08 | S. cerevisiae strains, strain wild type, active compounds read low 0.998
